An excerpt weighted towards active compounds, which were near 2.5% of everything screened.
ATG4B inh: inhibitors of human ATG4B cysteine protease; Q9Y4P1; ATG4B cleavage of LC3-PLA2, NBD-HPC fluorescence, 1 h; inhibition, % at 8.33 µM; 340,000 compounds, 0.51% hits; in the data active = inhibition above about 40%
AI-2 QS mod: modulators of Vibrio harveyi AI-2 quorum sensing system; activity change, % at 7.5 µM; Vibrio harveyi JMH597 AI-2 luminescence/OD600 ratio, 9 h; active compounds read low; strain lacks LuxN and CqsS sensors; 0 = neutral-control median; 300,000 compounds, 0.4% hits; in the data active = activity change below about -75%, passing the limit was not always enough; inconclusive = no clear call, values can overlap the other calls;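 also: luminescence divided by OD600 gain over 9 h not by final OD600 alone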
V-ATPase pH: yeast V-ATPase proton transport regulation by pHLuorin. S. cerevisiae, pHLuorin cytosolic pH fluorescence. response, % at 10 µM. 350,000 compounds, 0.37% hits. AID 504577; in the data active = response mostly above about 7.3%, no sharp cut-off; inactive = mostly below about 5.4%; also: actives read high
Efflux pump mplx: antifungal efflux pump inhibition, Nile Red retention; inhibition, % at 10 µM; 330,000 compounds, 0.44% hits; S. cerevisiae Candida pump triplex; AID 485275;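 active = plate passing quality check with inhibition over a set limit, or well fluorescence over plate mean plus 4 SD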;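 also: Nile Red retained in pooled yeast measured as flow cytometry median fluorescence; 0% = buffer negative control and 100% = Enniatin B positive control; higher means more Nile Red kept so more efflux inhibition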
Mot1-301 SUMO: inhibitors of SUMOylation pathway: yeast Mot1-301 growth rescue; 320,000 compounds, 1% hits; S. cerevisiae Mot1-301 growth rescue, ATP luminescence, 38.5C; percent above DMSO median, 100 means doubled; growth rescue, % at 18.8 µM;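 active = every valid replicate shows activation above 250% relative to neutral control wells; inactive = the rest, any valid replicate at or below 250%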;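 also: OY570 slx delta 5 strain wells were the positive control but not used for scaling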
Cmpd fluor yeast: flagged as fluorescent in efflux inhibitor counter-screen. shares compounds with Efflux pump mplx. S. cerevisiae AD/pABC3, compound fluorescence, flow cytometry. fluorescence ratio to DMSO, % at 10 µM. 1,700 compounds, 4% hits. AID 588517;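 active = fluorescence ratio to DMSO above its plate's cutoff, the plate mean ratio plus 5 SD, cut at about 210% in these data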;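 also: unstained yeast with no Nile Red so the signal is compound autofluorescence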
CaMdr1 efflux inh: blocks the Candida albicans Mdr1 efflux pump in yeast; 1,700 compounds, 1% hits; inhibition, % at 10 µM; shares compounds with Efflux pump mplx; AID 588518; S. cerevisiae AD/CaMDR1, Nile Red efflux, flow cytometry; in the data active = inhibition above about 26%;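 also: 0% = DMSO vehicle and 100% = reference inhibitor; higher means more Nile Red retained so more efflux inhibition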
CaCdr2 efflux inh: blocks the Candida albicans Cdr2 efflux pump in yeast. shares compounds with Efflux pump mplx. S. cerevisiae AD/CaCDR2, Nile Red retention, flow cytometry. Nile Red retention ratio vs DMSO, % at 10 µM. 1,700 compounds, 4% hits; in the data active = Nile Red retention ratio vs DMSO above about 190%;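 also: higher ratio means more blocking of Cdr2 efflux of the dye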
Cdr1 pump inh: inhibitors of Candida albicans Cdr1 efflux pump. inhibition, % at 10 µM. S. cerevisiae AD/CaCDR1, Nile Red efflux, flow cytometry. 1,700 compounds, 1% hits. shares compounds with Efflux pump mplx;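 active = inhibition above the screen-wide mean plus twice its standard deviation, cut at about 32% in these data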
ATG4B confirm: ATG4B (human) inhibition, single-dose confirmed; shares compounds with ATG4B inh; ATG4B protease fluorescent substrate cleavage assay; 320 compounds, 92% hits; inhibition, % at 8.33 µM; in the data active = inhibition above about 39%
PLA2 ctr: counter-screen for ATG4B inhibitors: human phospholipase A2; 1,600 compounds, 66% hits; inhibition, % at 8.33 µM; AID 588402; shares compounds with ATG4B inh; purified PLA2, NBD-C6-HPC fluorescence, 45 min; in the data active = inhibition above about 50%
Target sequence (P04054 whole entry, looked up): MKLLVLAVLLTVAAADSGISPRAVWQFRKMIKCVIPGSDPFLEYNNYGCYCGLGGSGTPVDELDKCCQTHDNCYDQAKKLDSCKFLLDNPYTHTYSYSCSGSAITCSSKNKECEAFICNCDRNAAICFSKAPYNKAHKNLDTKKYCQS
* hit, by the source's call; u = inconclusive; x = no result given; + = active, no number.

SMILES	ATG4B inh	AI-2 QS mod	V-ATPase pH	Efflux pump mplx	Mot1-301 SUMO	PLA2 ctr	others
CC(Cc1ccccc1)[n+]1cc(/N=C(\N)[O-])on1 (centres undefined)	1	34	0	1.1*	-6	x	Cmpd fluor yeast=95;CaMdr1 efflux inh=0;CaCdr2 efflux inh=103;Cdr1 pump inh=0
O=c1c2ccccc2nc(-c2cccs2)n1-c1ccccc1	9	28	1	0	10	x
N#CC1c2ccccc2-n2nncc2CN1S(=O)(=O)c1cc(Cl)cc(Cl)c1 (centres undefined)	-5	x	-3	x	x	x
O=P1(c2ccccc2)Nc2ccccc2N1c1ccccc1 (centres undefined)	1	x	-1	x	x	x
c1ccc([C@@H]2CO2)cc1	1	-7	x	0	4	x
C[C@@H]1CN([C@H](C)CO)C(=O)CCCn2nncc2CO[C@@H]1CN(C)C(=O)Oc1ccc2ccccc2c1	x	x	-3	x	x	x
Brc1ccc2c(c1)C(OC1CN3CCC1CC3)c1ccccc1CS2 (centres undefined)	9	21	1	0	-28	x
CCN1/C(=C\C=C\C2=[N+](CC)c3ccccc3C2(C)C)C(C)(C)c2ccccc21	-3	49	5	3.2*	15	x	CaMdr1 efflux inh=1;CaCdr2 efflux inh=251*;Cdr1 pump inh=1
Cc1ccc(Cn2cc(C=O)c(-c3ccc(C)cc3)n2)cc1	63*	12	-1	0	83	60*
Cc1ccc(OC(=O)N(C)C[C@H]2OCc3cnnn3CCCC(=O)N([C@@H](C)CO)C[C@H]2C)cc1	x	x	3	x	x	x
Cc1cccc(NC2=NCCCS2)c1C	3	2	1	0	2	x
O=C(NC1CC1)c1cn(Cc2ccccc2)nc1-c1ccccc1	7	x	-4	x	x	x
CCn1nc(/C=C/c2ccccc2)nc2c(=O)n(C)c(=O)nc1-2	87*	u	-1	x	x	9	ATG4B confirm=24
CN(CC(=O)Nc1ccccc1-c1ccccc1)C1CCCCC1	73*	-1	2	0	0	79*
C[C@@H]1CCC2[C@@H](C)C(=O)O[C@@H]3OC4(C)CCC1[C@@]23OO4 (some centres undefined)	-4	x	x	0	47	x
O=C(N/N=C/c1c(O)n(Cc2ccccc2)c(=O)[nH]c1=O)c1ccccc1O	-9	19	-2	14*	-13	x	Cmpd fluor yeast=98;CaMdr1 efflux inh=0;CaCdr2 efflux inh=101;Cdr1 pump inh=0
C[C@]12CCC3C(C(=O)C[C@H]4C[C@@H](O)CC[C@]34C)C1CCC2=O (some centres undefined)	-3	x	0	0	-4	x
CCOc1ccc(-n2c(-c3cccs3)nc3ccccc3c2=O)cc1	49*	31	-2	1	3	52*
CCCCOc1nc2ccccc2c(=O)n1-c1ccccc1	41*	11	1	0	10	49
ClCCN(CCCl)c1ccc(C2=NCCc3ccccc32)cc1	40*	x	-2	x	x	57*
COc1ccc2c(c1)C(c1ccc(N(CCCl)CCCl)cc1)=NCC2	11	x	0	x	x	x
CC[C@H](C)/C=C(C)/C=C/C1=CC2=C(Cl)C(=O)[C@](C)(OC(C)=O)C(=O)C2=CO1	55*	x	2	0	x	71*
CP(=O)(Nc1ccccc1)C(Cl)(Cl)Cl (centres undefined)	-1	28	1	0	2	x
Cc1cccc(-n2c(-c3cccs3)nc3ccccc3c2=O)c1	49*	14	2	0	91	46	ATG4B confirm=58*
